The results in this text go back to publication PMC7862700, “An all-to-all approach to the identification of sequence-specific readers for epigenetic DNA modifications on cytosine”.

Holding throughout (assay): DAPPL (digital affinity profiling via proximity ligation, sequencing); 10 mM Tris-HCl pH 7.5, 50 mM NaCl, 1 mM DTT, 4% glycerol, room temperature, 30 min; GST-TFs on glutathione beads, 16-mer random dsDNA library, 0.1% formaldehyde crosslink after washing; high values mean tight binding
Test [1] addresses T1, FLI1 (Homo sapiens, UniProt Q01543 1-452).
T1 sequence: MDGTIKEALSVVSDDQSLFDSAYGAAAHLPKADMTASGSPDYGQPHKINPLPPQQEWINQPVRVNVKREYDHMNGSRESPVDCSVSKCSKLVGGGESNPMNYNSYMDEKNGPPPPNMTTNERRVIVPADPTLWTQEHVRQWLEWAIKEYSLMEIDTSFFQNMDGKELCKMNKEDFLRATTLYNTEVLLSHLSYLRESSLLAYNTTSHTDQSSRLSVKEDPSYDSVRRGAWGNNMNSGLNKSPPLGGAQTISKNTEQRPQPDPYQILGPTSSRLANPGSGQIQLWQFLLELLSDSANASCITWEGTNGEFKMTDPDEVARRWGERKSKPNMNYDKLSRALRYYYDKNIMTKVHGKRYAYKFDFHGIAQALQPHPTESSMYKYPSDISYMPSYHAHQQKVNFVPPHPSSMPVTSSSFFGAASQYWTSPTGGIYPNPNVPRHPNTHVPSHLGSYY
Particulars: protein: recombinant; tags: N-terminal GST; dsDNA, one strand shown. The procedure, abridged:
(§1)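 Pools were built from human transcription factors expressed in yeast as GST fusions, captured on glutathione beads and DNA-barcoded, along with a tag-only sample. Incubation with 200 nmole of a 16-mer random double-stranded DNA library lasted 30 min at room temperature in Tris/NaCl/DTT/glycerol buffer, and was followed by washing, 0.1% formaldehyde crosslinking, proximity ligation, PCR amplification and Illumina NextSeq500 sequencing. Binding signal is the quotient of each hexamer's read frequency for a factor and its frequency for the tag-only sample.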

Test [2] concerns the target T2, ELK1 (Homo sapiens, UniProt P19419 1-428).
T2 sequence: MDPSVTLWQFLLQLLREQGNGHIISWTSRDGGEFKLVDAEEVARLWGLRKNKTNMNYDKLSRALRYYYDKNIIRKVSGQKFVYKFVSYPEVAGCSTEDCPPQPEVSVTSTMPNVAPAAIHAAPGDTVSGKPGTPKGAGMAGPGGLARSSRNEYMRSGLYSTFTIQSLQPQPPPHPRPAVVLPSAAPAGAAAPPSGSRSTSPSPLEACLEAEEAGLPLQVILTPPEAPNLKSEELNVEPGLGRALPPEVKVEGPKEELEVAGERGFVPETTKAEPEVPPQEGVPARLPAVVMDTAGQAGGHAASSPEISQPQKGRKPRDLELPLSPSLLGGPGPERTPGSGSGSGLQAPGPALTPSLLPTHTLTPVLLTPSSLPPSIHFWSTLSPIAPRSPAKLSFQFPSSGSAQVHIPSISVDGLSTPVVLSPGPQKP
As to conditions: protein: recombinant; tags: N-terminal GST; dsDNA, one strand shown. A digest of the protocol: as §1

Test [3] addresses T3, GABPA (Homo sapiens, UniProt Q06546 1-454).
T3 sequence: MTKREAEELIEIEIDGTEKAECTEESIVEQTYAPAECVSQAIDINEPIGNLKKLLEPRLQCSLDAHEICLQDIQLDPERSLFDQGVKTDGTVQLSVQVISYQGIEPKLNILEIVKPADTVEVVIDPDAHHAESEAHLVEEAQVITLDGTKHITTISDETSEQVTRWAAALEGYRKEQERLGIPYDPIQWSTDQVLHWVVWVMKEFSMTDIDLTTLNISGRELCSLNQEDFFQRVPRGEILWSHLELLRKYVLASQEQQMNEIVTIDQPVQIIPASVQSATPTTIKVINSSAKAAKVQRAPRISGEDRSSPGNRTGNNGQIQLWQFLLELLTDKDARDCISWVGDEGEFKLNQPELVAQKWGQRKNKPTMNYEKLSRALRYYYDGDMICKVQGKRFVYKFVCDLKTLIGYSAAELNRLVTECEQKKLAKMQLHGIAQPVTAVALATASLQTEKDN
Particulars: protein: recombinant; tags: N-terminal GST; dsDNA, one strand shown. The procedure, abridged: as §1

Test [4] has as its target T4, ERG (Homo sapiens, UniProt P11308 1-479).
T4 sequence: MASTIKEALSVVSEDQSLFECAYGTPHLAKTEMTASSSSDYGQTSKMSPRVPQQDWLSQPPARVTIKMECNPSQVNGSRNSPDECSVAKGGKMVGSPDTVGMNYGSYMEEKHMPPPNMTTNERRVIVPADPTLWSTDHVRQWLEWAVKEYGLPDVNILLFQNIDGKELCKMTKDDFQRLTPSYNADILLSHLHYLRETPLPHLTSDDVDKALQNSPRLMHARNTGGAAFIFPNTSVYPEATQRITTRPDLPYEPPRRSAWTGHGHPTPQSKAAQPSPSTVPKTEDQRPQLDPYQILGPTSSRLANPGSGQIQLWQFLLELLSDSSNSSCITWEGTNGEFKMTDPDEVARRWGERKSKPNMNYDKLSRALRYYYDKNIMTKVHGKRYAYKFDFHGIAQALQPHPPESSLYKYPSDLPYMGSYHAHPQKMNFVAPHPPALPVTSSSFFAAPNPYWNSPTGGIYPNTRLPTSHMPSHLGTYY
As to conditions: protein: recombinant; tags: N-terminal GST; dsDNA, one strand shown. A digest of the protocol: as §1

The target of test [5] is ELF1 (Homo sapiens, UniProt P32519 1-619). Particulars: protein: recombinant; tags: N-terminal GST; dsDNA, one strand shown. The procedure, abridged: as §1
Test [6] deals with T5, EHF (Homo sapiens, UniProt Q9NZC4 1-300).
T5 sequence: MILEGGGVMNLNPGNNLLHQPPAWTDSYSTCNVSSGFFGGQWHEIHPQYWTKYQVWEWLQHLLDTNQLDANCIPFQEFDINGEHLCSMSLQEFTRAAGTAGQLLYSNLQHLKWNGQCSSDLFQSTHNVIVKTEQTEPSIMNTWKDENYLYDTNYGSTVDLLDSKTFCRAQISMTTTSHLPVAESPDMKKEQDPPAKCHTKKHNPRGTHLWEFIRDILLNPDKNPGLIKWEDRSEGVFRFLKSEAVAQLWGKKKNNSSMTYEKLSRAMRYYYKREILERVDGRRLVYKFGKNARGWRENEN
As to conditions: protein: recombinant; tags: N-terminal GST; dsDNA, one strand shown. The procedure, abridged:
as §1

The target in test [7] is SPI1 (Homo sapiens, UniProt P17947 1-270). As to conditions: protein: recombinant; tags: N-terminal GST; dsDNA, one strand shown. A digest of the protocol: as §1
Test [8] addresses SPIB (Homo sapiens, UniProt Q01892 1-262). As to conditions: protein: recombinant; tags: N-terminal GST; dsDNA, one strand shown. A digest of the protocol: as §1
Test [9] addresses T6, ELK3 (Homo sapiens, UniProt P41970 1-407).
T6 sequence: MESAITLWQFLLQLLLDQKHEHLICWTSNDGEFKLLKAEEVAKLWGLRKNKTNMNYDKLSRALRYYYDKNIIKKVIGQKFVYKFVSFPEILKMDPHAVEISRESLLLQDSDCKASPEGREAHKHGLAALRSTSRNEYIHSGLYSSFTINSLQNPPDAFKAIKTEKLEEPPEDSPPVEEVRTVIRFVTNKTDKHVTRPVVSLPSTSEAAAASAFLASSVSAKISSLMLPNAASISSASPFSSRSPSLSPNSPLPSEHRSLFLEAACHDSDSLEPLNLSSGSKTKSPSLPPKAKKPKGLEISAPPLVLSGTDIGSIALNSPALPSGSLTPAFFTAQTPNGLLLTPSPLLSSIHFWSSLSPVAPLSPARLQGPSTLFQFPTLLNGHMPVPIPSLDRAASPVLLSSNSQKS
As to conditions: protein: recombinant; tags: N-terminal GST; dsDNA, one strand shown. The procedure, abridged: as §1

Test [10] deals with T7, FEV (Homo sapiens, UniProt Q99581 1-238).
T7 sequence: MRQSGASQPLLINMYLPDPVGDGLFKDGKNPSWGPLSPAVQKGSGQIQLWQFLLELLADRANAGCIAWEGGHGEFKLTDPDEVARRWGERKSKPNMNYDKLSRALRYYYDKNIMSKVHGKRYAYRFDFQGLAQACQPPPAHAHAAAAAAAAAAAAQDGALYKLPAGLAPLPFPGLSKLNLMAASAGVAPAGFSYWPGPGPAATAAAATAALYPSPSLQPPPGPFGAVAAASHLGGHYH
As to conditions: protein: recombinant; tags: N-terminal GST; dsDNA, one strand shown. A digest of the protocol:
as §1

For test [11], the target named is ETV5 (Homo sapiens, UniProt P41161 1-510). Particulars: protein: recombinant; tags: N-terminal GST; dsDNA, one strand shown. A digest of the protocol: as §1
Test [12] has as its target HSF1 (Homo sapiens, UniProt Q00613 1-529). As to conditions: protein: recombinant; tags: N-terminal GST; chain copies: 3; dsDNA, one strand shown. The procedure, abridged: as §1
In test [13] the target is T8, SPIC (Homo sapiens, UniProt Q8N5J4 1-248).
T8 sequence: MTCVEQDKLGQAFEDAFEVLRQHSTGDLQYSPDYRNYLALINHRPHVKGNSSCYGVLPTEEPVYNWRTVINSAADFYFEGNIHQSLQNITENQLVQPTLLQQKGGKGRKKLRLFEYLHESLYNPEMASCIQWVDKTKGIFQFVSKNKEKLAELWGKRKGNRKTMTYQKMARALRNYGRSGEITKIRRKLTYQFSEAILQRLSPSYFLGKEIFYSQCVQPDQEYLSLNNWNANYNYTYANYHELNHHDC
Particulars: protein: recombinant; tags: N-terminal GST; dsDNA, one strand shown. A digest of the protocol: as §1

Test [14] concerns the target ELF4 (Homo sapiens, UniProt Q99607 1-663). Particulars: protein: recombinant; tags: N-terminal GST; dsDNA, one strand shown. The procedure, abridged: as §1
For test [15], the target named is T9, ELK4 (Homo sapiens, UniProt P28324-2 1-405).
T9 sequence: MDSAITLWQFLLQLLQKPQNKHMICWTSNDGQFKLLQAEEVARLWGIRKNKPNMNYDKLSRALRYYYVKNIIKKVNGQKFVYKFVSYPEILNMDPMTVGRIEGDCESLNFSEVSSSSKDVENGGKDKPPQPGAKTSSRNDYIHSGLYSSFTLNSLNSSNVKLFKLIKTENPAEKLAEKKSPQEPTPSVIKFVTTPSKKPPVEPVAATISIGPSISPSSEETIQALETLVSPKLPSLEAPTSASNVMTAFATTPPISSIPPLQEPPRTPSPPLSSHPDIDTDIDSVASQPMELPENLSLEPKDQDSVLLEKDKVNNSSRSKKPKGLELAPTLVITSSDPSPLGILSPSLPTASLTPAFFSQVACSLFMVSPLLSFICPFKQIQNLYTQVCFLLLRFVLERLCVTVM
As to conditions: protein: recombinant; tags: N-terminal GST; dsDNA, one strand shown. A digest of the protocol: as §1

In test [16] the target is T10, ETV2 (Homo sapiens, UniProt O00321 1-342).
T10 sequence: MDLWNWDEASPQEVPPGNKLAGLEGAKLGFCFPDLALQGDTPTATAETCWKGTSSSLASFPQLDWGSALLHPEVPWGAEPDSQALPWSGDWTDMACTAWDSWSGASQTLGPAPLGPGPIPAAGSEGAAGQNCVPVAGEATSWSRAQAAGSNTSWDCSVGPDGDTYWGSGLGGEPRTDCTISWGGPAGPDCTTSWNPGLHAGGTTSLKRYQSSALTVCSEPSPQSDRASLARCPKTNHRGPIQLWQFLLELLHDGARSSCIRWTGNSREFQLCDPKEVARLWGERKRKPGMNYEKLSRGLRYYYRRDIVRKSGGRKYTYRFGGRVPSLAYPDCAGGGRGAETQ
As to conditions: protein: recombinant; tags: N-terminal GST; dsDNA, one strand shown. A digest of the protocol: as §1

Test [17] has as its target T11, ELF3 (Homo sapiens, UniProt P78545 1-371).
T11 sequence: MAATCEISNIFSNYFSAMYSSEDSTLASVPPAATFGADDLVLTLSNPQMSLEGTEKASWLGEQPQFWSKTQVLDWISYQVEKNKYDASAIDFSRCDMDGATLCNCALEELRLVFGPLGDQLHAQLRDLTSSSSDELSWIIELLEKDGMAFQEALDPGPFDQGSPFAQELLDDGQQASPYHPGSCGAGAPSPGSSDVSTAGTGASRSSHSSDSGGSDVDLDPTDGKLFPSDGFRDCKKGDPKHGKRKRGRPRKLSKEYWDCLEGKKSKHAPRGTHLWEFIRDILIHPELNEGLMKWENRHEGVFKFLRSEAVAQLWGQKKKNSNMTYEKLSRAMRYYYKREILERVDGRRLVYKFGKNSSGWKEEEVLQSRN
Particulars: protein: recombinant; tags: N-terminal GST; dsDNA, one strand shown. A digest of the protocol:
as §1

Test [18] concerns the target CRX (Homo sapiens, UniProt O43186 1-299). Particulars: protein: recombinant; tags: N-terminal GST; dsDNA, one strand shown. The procedure, abridged: as §1
The target in test [19] is ETV1 (Homo sapiens, UniProt P50549 1-477). Particulars: protein: recombinant; tags: N-terminal GST; dsDNA, one strand shown. A digest of the protocol: as §1
Sequence of ETV1 (P50549 whole entry): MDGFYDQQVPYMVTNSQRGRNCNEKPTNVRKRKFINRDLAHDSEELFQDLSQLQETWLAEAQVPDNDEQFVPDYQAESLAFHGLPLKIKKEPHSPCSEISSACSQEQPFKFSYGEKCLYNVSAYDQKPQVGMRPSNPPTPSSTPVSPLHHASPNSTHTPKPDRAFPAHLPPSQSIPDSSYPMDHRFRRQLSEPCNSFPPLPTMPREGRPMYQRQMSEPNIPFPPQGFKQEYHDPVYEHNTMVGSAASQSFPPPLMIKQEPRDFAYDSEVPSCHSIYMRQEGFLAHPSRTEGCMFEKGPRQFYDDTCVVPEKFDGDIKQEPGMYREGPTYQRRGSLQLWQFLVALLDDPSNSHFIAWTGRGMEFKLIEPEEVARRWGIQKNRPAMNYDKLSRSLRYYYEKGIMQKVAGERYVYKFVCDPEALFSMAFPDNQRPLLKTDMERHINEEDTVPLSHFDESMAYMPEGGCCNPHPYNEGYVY

Sequence of ELF1 (P32519 whole entry): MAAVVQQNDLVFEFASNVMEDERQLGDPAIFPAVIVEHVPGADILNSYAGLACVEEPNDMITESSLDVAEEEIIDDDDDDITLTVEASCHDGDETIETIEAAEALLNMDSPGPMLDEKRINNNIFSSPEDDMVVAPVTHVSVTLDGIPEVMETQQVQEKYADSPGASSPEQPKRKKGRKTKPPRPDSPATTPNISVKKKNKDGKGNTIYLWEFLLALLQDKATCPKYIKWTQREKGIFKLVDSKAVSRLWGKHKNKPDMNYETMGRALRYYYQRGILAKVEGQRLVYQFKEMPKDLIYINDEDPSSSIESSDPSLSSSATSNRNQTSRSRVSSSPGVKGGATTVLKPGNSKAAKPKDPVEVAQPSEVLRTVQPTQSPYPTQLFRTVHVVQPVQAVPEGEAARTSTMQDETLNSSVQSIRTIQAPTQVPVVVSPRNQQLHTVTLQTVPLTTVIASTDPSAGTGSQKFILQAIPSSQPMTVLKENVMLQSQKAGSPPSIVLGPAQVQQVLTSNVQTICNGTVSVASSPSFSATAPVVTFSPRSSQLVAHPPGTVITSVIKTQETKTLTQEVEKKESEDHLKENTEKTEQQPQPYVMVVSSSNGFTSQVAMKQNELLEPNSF
Sequence of ETV5 (P41161 whole entry): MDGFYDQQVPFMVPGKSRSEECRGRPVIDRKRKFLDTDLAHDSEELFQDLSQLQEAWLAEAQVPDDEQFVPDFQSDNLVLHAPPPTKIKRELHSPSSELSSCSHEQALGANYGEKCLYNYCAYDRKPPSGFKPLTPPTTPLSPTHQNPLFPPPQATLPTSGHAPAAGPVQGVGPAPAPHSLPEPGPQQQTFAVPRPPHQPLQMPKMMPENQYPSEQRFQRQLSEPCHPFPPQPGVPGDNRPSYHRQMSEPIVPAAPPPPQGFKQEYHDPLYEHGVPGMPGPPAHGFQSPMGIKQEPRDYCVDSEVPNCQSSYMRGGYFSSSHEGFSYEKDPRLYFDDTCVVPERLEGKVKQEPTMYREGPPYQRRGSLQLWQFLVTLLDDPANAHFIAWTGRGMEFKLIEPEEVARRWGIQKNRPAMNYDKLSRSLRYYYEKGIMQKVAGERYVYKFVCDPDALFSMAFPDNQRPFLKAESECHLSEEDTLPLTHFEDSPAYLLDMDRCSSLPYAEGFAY
Sequence of ELF4 (Q99607 whole entry): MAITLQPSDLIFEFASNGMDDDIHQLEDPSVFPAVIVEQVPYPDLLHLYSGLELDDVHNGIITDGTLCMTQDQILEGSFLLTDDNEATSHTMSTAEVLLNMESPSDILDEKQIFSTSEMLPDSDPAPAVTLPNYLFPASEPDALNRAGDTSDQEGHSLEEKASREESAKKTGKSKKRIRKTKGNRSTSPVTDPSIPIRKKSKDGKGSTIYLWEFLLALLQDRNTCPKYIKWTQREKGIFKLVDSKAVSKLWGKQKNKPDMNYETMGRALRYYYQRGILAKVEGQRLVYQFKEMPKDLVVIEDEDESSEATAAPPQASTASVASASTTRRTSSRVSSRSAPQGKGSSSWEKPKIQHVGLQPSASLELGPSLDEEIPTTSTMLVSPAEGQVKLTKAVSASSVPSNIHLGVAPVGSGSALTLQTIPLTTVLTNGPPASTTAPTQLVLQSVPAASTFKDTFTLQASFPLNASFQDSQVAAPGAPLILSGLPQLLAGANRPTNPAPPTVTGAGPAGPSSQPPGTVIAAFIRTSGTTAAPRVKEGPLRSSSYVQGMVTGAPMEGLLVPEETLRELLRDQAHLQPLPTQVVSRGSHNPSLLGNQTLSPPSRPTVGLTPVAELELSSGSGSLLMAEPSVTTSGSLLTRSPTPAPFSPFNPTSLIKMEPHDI
Sequence of HSF1 (Q00613 whole entry): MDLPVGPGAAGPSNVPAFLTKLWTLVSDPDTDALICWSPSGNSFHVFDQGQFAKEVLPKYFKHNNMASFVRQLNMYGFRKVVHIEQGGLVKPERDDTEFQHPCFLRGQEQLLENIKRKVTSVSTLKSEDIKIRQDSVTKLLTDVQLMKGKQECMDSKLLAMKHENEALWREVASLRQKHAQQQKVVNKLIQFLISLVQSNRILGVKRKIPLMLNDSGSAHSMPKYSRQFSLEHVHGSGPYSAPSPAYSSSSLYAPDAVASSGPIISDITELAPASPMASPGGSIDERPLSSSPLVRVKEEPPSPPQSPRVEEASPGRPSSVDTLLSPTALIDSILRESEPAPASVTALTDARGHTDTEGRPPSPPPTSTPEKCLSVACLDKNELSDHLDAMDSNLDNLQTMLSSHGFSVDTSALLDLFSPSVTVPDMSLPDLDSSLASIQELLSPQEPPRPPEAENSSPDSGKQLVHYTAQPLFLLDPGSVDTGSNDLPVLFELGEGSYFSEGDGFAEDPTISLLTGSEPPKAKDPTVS
Sequence of CRX (O43186 whole entry): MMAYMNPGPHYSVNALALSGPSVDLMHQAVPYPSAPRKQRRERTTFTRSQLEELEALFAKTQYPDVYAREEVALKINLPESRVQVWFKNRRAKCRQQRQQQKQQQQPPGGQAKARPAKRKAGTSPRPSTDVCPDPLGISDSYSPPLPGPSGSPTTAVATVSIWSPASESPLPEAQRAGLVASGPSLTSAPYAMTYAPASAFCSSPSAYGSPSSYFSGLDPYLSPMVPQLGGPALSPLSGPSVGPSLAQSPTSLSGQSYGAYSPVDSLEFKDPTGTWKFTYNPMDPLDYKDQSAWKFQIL
Sequence of SPIB (Q01892 whole entry): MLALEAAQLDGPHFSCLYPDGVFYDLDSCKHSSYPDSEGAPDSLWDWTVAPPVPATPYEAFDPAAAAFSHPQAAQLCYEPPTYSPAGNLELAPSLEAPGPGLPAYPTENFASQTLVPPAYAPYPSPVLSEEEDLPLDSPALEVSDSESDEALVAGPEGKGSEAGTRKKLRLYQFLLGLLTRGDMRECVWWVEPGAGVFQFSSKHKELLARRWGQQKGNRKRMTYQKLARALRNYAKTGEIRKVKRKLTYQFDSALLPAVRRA

With TATATG, the binding signal in test [1] is 1.28 fold enrichment (6-mer frequency, TF over GST control); in test [2], 1.38 fold enrichment (6-mer frequency, TF over GST control); in test [3], 1.3 fold enrichment (6-mer frequency, TF over GST control); in test [4] it was 1.36 fold enrichment (6-mer frequency, TF over GST control); in test [5], 1.43 fold enrichment (6-mer frequency, TF over GST control); in [6], 1.34 fold enrichment (6-mer frequency, TF over GST control). Moreover, the binding signal in [7] is 1.41 fold enrichment (6-mer frequency, TF over GST control); in test [8], 1.36 fold enrichment (6-mer frequency, TF over GST control); in [9], 1.38 fold enrichment (6-mer frequency, TF over GST control); in [10], 1.33 fold enrichment (6-mer frequency, TF over GST control); in test [11], 1.34 fold enrichment (6-mer frequency, TF over GST control); in [12], 1.28 fold enrichment (6-mer frequency, TF over GST control). Also, the binding signal was 1.47 fold enrichment (6-mer frequency, TF over GST control) in [13]; 1.31 fold enrichment (6-mer frequency, TF over GST control) in test [14]; 1.65 fold enrichment (6-mer frequency, TF over GST control) in [15]; 1.25 fold enrichment (6-mer frequency, TF over GST control) in test [16]; 1.46 fold enrichment (6-mer frequency, TF over GST control) in test [17]; 1.44 fold enrichment (6-mer frequency, TF over GST control) in [18]. Besides, the binding signal in test [19] was 1.33 fold enrichment (6-mer frequency, TF over GST control).
